# Measurements as given in publication PMC5540273 (PLoS ONE, 2017).
# Tests used:
# Settings in all cases: concentration: 1 μM,replicates: in singlicate; n = 1
# [1] = tested on: T1, MLK1
# T1 construct: gene MAP3K9
# [2] = tested on: MLK2
# [3] = tested on: MLK3
# [4] = tested on: MRCKA
# [5] = tested on: T2, MRCKB
# T2 construct: gene CDC42BPB
# [6] = tested on: T3, MST1
# T3 construct: gene STK4
# [7] = tested on: T4, MST2
# T4 construct: gene STK3
# [8] = tested on: MST4
# [9] = tested on: MTOR
# [10] = tested on: MUSK
# [11] = tested on: MYLK2
# [12] = tested on: MYLK4
# [13] = tested on: MYLK
# [14] = tested on: MYO3A
# [15] = tested on: MYO3B
# [16] = tested on: T5, NDR1
# T5 construct: gene STK38
# [17] = tested on: NDR2
# [18] = tested on: NEK10
# [19] = tested on: MST1R
# [20] = tested on: T6, MST3
# T6 construct: gene STK24
# 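Note: KINOMEscan kinase panel screen.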
Compound,%Inh [1],%Inh [2],%Inh [3],%Inh [4],%Inh [5],%Inh [6],%Inh [7],%Inh [8],%Inh [9],%Inh [10],%Inh [11],%Inh [12],%Inh [13],%Inh [14],%Inh [15],%Inh [16],%Inh [17],%Inh [18],%Inh [19],%Inh [20]
C[C@@H](Oc1cc(-c2cnn(C3CCNCC3)c2)cnc1N)c1c(Cl)ccc(F)c1Cl,0%,0%,0%,0%,10%,56%,0%,0%,2%,75%,20%,30%,21%,0%,0%,19%,6%,60%,,
Cc1cc2cn[nH]c2cc1-c1cccc2c(N)c(C(N)=O)nnc12,18%,0%,30%,24%,0%,90.2%,88%,69%,3%,0%,0%,10%,71%,14%,0%,85%,0%,86%,11%,11%
Cc1occc1-c1nc(N)c(OC[C@@H](N)Cc2c[nH]c3ccccc23)cc1-c1cc2c(C)n[nH]c2cn1 [GSK1660450],29%,0%,22%,78%,97.6%,96.8%,78%,94.9%,15%,9%,29%,9%,37%,69%,28%,11%,0%,6%,0%,91.2%
CCn1c(-c2nonc2N)nc2c(C#CC(C)(C)O)nc(OCCN)cc21.Cl.Cl [GSK902056],0%,0%,0%,3%,0%,0%,0%,0%,13%,20%,33%,6%,4%,0%,0%,31%,16%,6%,43%,0%
Cl.Cl.NC[C@H](Cc1ccc(C(F)(F)F)cc1)NC(=O)c1cc(Br)c(-c2ccnc3[nH]ccc23)s1 [GSK1487252],4%,0%,0%,43%,97.7%,0%,0%,17%,11%,0%,25%,45%,55%,2%,9%,93.3%,41%,16%,44%,13%
Cc1n[nH]c2ccc(-c3cc(OC[C@@H](N)Cc4ccccc4)cnc3-c3ccoc3)cc12.O=C(O)C(F)(F)F.O=C(O)C(F)(F)F [GSK507358],0%,0%,0%,28%,15%,2%,33%,65%,1%,6%,25%,15%,14%,80%,28%,14%,16%,5%,33%,17%
Cc1ccc(-n2nc(C(C)(C)C)cc2NC(=O)Nc2ccc(OCCN3CCOCC3)c3ccccc23)cc1 [GW839464],6%,22%,1%,8%,49%,0%,33%,0%,19%,0%,0%,0%,3%,0%,15%,5%,2%,0%,0%,11%
CCN(CC)CCOc1ccc(Nc2ncc3cc(-c4c(Cl)cccc4Cl)c(=O)n(C)c3n2)cc1 [SB-601273],87%,71%,75%,83%,76%,57%,58%,83%,43%,51%,98.4%,26%,29%,61%,38%,32%,71%,12%,93%,80%
CN(C)CCOc1ccc(-c2cc(-c3c[nH]nc3-c3ccccn3)ccn2)cc1 [GW835314],14%,6%,19%,0%,0%,25%,0%,24%,0%,9%,0%,0%,15%,0%,30%,14%,0%,0%,0%,6%
CC(C)Nc1cc(-c2ccc3c(N)n[nH]c3c2)nc(N)n1 [GSK2221681],10%,0%,9%,0%,0%,0%,0%,0%,9%,0%,23%,37%,18%,0%,0%,10%,0%,13%,13%,0%
Cc1ccc2c(-c3ccncc3)c(-c3ccc(F)cc3)nn2c1.Cl [GW461484],10%,0%,0%,5%,0%,5%,7%,0%,9%,0%,17%,3%,13%,0%,7%,29%,0%,9%,38%,2%
C[C@@H]1CCN(C(=O)CC#N)C[C@@H]1N(C)c1ncnc2[nH]ccc12,0%,0%,3%,0%,0%,3%,0%,0%,51%,11%,6%,4%,0%,8%,0%,0%,12%,0%,0%,100%
CNC(=O)c1ccccc1Sc1ccc2c(/C=C/c3ccccn3)n[nH]c2c1,0%,17%,1%,0%,100%,0%,50%,0%,52%,51%,9%,6%,14%,0%,0%,9%,0%,18%,29%,11%
C=CC(=O)Nc1cc2c(Nc3ccc(F)c(Cl)c3)ncnc2cc1OCCCN1CCOCC1 [GW781483],0%,0%,3%,0%,11%,1%,0%,0%,15%,0%,0%,18%,0%,0%,3%,4%,1%,17%,10%,33%
CC(C)N1C(=O)Cc2cc(Nc3ncc(C(F)(F)F)c(NCc4cccc(S(C)(=O)=O)c4)n3)ccc21,99.7%,90.2%,98.8%,0%,0%,0%,35%,0%,0%,15%,0%,0%,10%,0%,3%,35%,0%,0%,0%,23%
CCN(CC)CCCCNc1ncc2cc(-c3c(Cl)cccc3Cl)c(NC(=O)NC(C)(C)C)nc2n1,0%,40%,4%,0%,0%,40%,31%,86%,39%,10%,12%,43%,4%,4%,23%,11%,0%,29%,10%,74%
Cl.Cl.Nc1nc(-c2ccc3c(N)n[nH]c3c2)cc(N2CCCC(NC(=O)c3ccccc3)C2)n1 (stereo not drawn) [GSK2286775],0%,0%,0%,2%,0%,0%,8%,2%,39%,0%,0%,27%,11%,22%,0%,20%,0%,16%,35%,12%
Cl.Oc1cc(-c2nc(-c3ccccc3)[nH]c2-c2ccncc2)ccc1Cl [SB-386023],0%,0%,3%,0%,0%,0%,27%,9%,0%,0%,0%,11%,0%,27%,0%,10%,0%,0%,22%,0%
O=C(NCCCN1CCOC1=O)c1cnc(NCc2cc(Cl)ccc2Cl)nc1NC1CCCC1,8%,4%,23%,4%,18%,27%,35%,0%,19%,11%,0%,6%,14%,0%,16%,31%,0%,13%,26%,14%
